From PubChem BioAssay (EPA / NIEHS) come the findings set out here.

The nature of test [1]: ATG_GLI_CIS: Attagene CIS-FACTORIAL HepG2 Assay for human Zinc Finger Protein GLI1 (AID 2282945). Conditions: HepG2, Attagene cis-factorial reporter mRNA, GLI element; actives raise or lower the signal. The gist of the method:
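Bidirectional curve fits relative to DMSO, using reporter mRNA levels from RT-PCR plus capillary electrophoresis. Cells were HepG2 transiently carrying cis-regulated reporter constructs, harvested 24 h after dosing.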

Test [2] can be described thus: ATG_GRE_CIS: Attagene CIS-FACTORIAL HepG2 Assay for human Glucocorticoid Response Elements (GRE) (AID 2282947). Conditions: HepG2 GRE cis-reporter, Attagene multiplex mRNA; actives raise or lower the signal. The gist of the method: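 Assay uses human hepatoma HepG2 cells transfected with cis-promoter reporter units, exposed 24 h. mRNA from reporters detected by RT-PCR plus capillary electrophoresis; DMSO serves as negative control and baseline.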

The nature of test [3]: ATG_ISRE_CIS: Attagene CIS-FACTORIAL HepG2 Assay for human Interferon Regulatory Factor 1 (IRF1) binding to an Interferon-Stimulated Response Element (ISRE) (AID 2282948). Conditions: HepG2 ISRE cis-reporter (Attagene), mRNA transcription readout; actives raise or lower the signal. A digest of the protocol:
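Transiently transfected HepG2 cells carrying cis-element reporter units, dosed 24 hours. Reporter mRNA quantified by RT-PCR, fluorescent primer extension, HpaI digestion and capillary electrophoresis. Bidirectional fitting relative to DMSO.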

Test [4] can be described thus: ATG_M_32_CIS: Attagene CIS-FACTORIAL HepG2 Assay for M32 Transcription Factor (Internal Marker) (AID 2282949).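 Note: background control marker of the multiplexed CIS panel rather than a real target.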 Conditions: HepG2 Attagene cis-factorial M32 reporter, mRNA; actives raise or lower the signal. A digest of the protocol: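 Internal background marker read-out: RT-PCR/capillary electrophoresis fluorescence of reporter transcripts from transiently transfected HepG2 cells after 24 h chemical exposure. Activity fitted bidirectionally relative to DMSO negative control.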

Test [5] is described as follows: ATG_M_06_CIS: Attagene CIS-FACTORIAL HepG2 Assay for M06 Transcription Factor (Internal Marker) (AID 2282950). Conditions: HepG2 Attagene CIS-FACTORIAL M06 internal marker reporter; actives raise or lower the signal. A digest of the protocol: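 Internal background marker within multiplexed cis-reporter HepG2 system. Cells transiently transfected, dosed 24 h; reporter mRNA measured by RT-PCR, HpaI digestion and capillary electrophoresis. Bidirectional fit relative to DMSO.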

Test [6] has as its target Hypoxia-inducible factor 1-alpha (Homo sapiens) (UniProt Q16665). The test is described as follows: ATG_HIF1a_CIS: Attagene CIS-FACTORIAL HepG2 Assay for human Hypoxia Inducible Factor 1 (HIF1A) (AID 2282951). The note with it: HepG2 Attagene cis-factorial HIF1a reporter transcription; actives raise or lower the signal. The gist of the method: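 HepG2, transient cis-reporter library, 24 h dosing. RNA → RT (oligo dT) → PCR → 6-FAM primer extension → HpaI → CE. Bidirectional curve fit vs DMSO.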

Test [7] has as its target Hepatocyte nuclear factor 6 (Homo sapiens) (UniProt Q9UBC0). Description: ATG_HNF6_CIS: Attagene CIS-FACTORIAL HepG2 Assay for human Hepatocyte Nuclear Factor 6 (HNF6) (AID 2282952). Conditions: HepG2 Attagene cis-factorial HNF6 reporter transcription; actives raise or lower the signal. A digest of the protocol:
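HepG2 cells transiently transfected with cis-element-driven multiplexed reporter units measuring endogenous transcription factor activity. After 24 h exposure, reporter mRNA quantified by RT-PCR, FAM-labelled fragments and capillary electrophoresis; bidirectional fitting versus DMSO.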

Test [8] concerns the target Heat shock factor protein 1 (Homo sapiens) (UniProt Q00613). The test is described as follows: ATG_HSE_CIS: Attagene CIS-FACTORIAL HepG2 Assay for human Heat Shock Transcription Factor 1 (HSE) (AID 2282953). Conditions: HepG2 HSE cis-reporter, Attagene RNA transcription; actives raise or lower the signal. A digest of the protocol: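 HepG2 cells transfected with cis-promoter reporter units sensing endogenous transcription factor activity; reporter mRNA quantified 24 h post-dose by RT-PCR and capillary electrophoresis of 6-FAM-labelled products. Bidirectional fitting against DMSO.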

Test [9] in a line: ATG_MRE_CIS: Attagene CIS-FACTORIAL HepG2 Assay for human Metal Responsive Element (MRE) (AID 2282954). Conditions: HepG2 MRE cis-reporter transcription, Attagene multiplex; actives raise or lower the signal. A digest of the protocol: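 After a 24 h chemical exposure, transiently transfected HepG2 cells yield RNA whose reporter sequences are amplified, FAM-labelled and sized by capillary electrophoresis. Curves are fitted bidirectionally relative to DMSO.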

A short description of test [10]: ATG_PBREM_CIS: Attagene CIS-FACTORIAL HepG2 Assay for human Phenobarbital-responsive Enhancer Module (PBREM) (AID 2282955). The note with it: HepG2 PBREM cis-reporter, Attagene multiplexed transcription; actives raise or lower the signal. The gist of the method: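 HepG2, transient MRTU transfection, 24 h dosing; RNA → oligo(dT) RT → PCR → 6-FAM extension → HpaI → CE. Bidirectional fit vs DMSO.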

Test [11] addresses Paired box protein Pax-6 (Homo sapiens) (UniProt P26367). Description: ATG_Pax6_CIS: Attagene CIS-FACTORIAL HepG2 Assay for human Paired Box 6 (PAX6) (AID 2282956). The note with it: HepG2 CIS-FACTORIAL PAX6 reporter transcription, RNA readout; actives raise or lower the signal. A digest of the protocol:
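HepG2 cells transiently transfected with cis-promoter-driven multiplexed reporter units sensing endogenous transcription factor activity; 24 h chemical exposure. Reporter mRNA quantified by RT-PCR, 6-FAM labelling, HpaI digestion and capillary electrophoresis; bidirectional fit versus DMSO baseline.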

Test [12] can be described thus: ATG_PXRE_CIS: Attagene CIS-FACTORIAL HepG2 Assay for human Pregnane X Receptor Element (PXRE) (AID 2282957). The note with it: HepG2 Attagene CIS-FACTORIAL PXRE reporter, mRNA; actives raise or lower the signal. A digest of the protocol:
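HepG2 cells transiently transfected with cis-element-driven multiplexed reporter units; after 24 h chemical exposure, reporter mRNA measured by RT-PCR, 6-FAM labelling, HpaI digestion and capillary electrophoresis. Bidirectional fitting relative to DMSO.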

The nature of test [13]: ATG_PPRE_CIS: Attagene CIS-FACTORIAL HepG2 Assay for human Peroxisome Proliferator-activated Response Element (PPRE) (AID 2282958). Conditions: HepG2 PPRE cis-element reporter, Attagene transcription factor profiling; actives raise or lower the signal. The gist of the method: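 Transcript-level reporter induction in transfected HepG2 cells after 24 h chemical exposure, quantified by fluorescence from RT-PCR products separated by capillary electrophoresis.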

Test [14] in a line: ATG_RORE_CIS: Attagene CIS-FACTORIAL HepG2 Assay for human RAR-related Orphan Receptor Element (RORE) (AID 2282959). Conditions: HepG2 Attagene cis-factorial RORE reporter, mRNA; actives raise or lower the signal. A digest of the protocol:
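Multiplexed reporter assay measuring mRNA induction from a cis promoter element in transiently transfected HepG2 cells after 24 h treatment. Detection via RT-PCR and capillary electrophoresis fluorescence; DMSO serves as baseline.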

The nature of test [15]: ATG_Sox_CIS: Attagene CIS-FACTORIAL HepG2 Assay for human SRY-box transcription factor (SOX) (AID 2282960). The note with it: HepG2 Attagene cis-factorial SOX reporter, mRNA; actives raise or lower the signal. A digest of the protocol:
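Cells were transfected with reporter constructs under cis-regulatory promoters, then exposed to chemicals for 24 h. Reporter transcripts were quantified by fluorescence after RT-PCR and capillary electrophoresis; activity was fitted in both directions against DMSO.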

Test [16] concerns the target Transcription factor Sp1 (Homo sapiens) (UniProt P08047). Description: ATG_Sp1_CIS: Attagene CIS-FACTORIAL HepG2 Assay for human Specificity Protein 1 (Sp1) (AID 2282961). Conditions: HepG2 Sp1 cis-reporter transcription, actives raise or lower the signal. A digest of the protocol: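 Measures mRNA induction of an Sp1-linked reporter in HepG2 cells 24 h post-dosing. Multiplexed reporters read by RT-PCR and capillary electrophoresis; DMSO serves as negative control and baseline.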

A short description of test [17]: ATG_SREBP_CIS: Attagene CIS-FACTORIAL HepG2 Assay for human Sterol Regulatory Element Binding (SREBP) (AID 2282962). Conditions: HepG2 Attagene cis-factorial SREBP reporter, mRNA; actives raise or lower the signal. The gist of the method: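 HepG2 cells transiently transfected with multiplexed cis-promoter reporter units sensing endogenous transcription factors; reporter mRNA measured 24 h after dosing by RT-PCR, 6-FAM labeling, HpaI digestion and capillary electrophoresis. Bidirectional fit versus DMSO.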

Test [18] deals with Signal transducer and activator of transcription 3 (Homo sapiens) (UniProt P40763). The test is described as follows: ATG_STAT3_CIS: Attagene CIS-FACTORIAL HepG2 Assay for human Signal Transducer and Activator of Transcription 3 (STAT3) (AID 2282963). The note with it: HepG2, Attagene cis-factorial STAT3 reporter transcription; actives raise or lower the signal. A digest of the protocol:
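After a 24 h compound incubation, total RNA from MRTU-transfected HepG2 cells was converted to cDNA and reporter sequences PCR-amplified, labelled and profiled by capillary electrophoresis. Gain and loss of signal were referenced to DMSO.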

Test [19] can be described thus: ATG_TA_CIS: Attagene CIS-FACTORIAL HepG2 Assay for human TA Basal Promoter (AID 2282964). The note with it: HepG2 Attagene CIS-factorial TA basal promoter reporter; actives raise or lower the signal. A digest of the protocol: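 HepG2 cells transiently transfected with multiple reporter units under cis promoter elements, reporting endogenous transcription factor activity; this endpoint tracks the TA basal promoter as background control. Reporter mRNA after 24 h dosing measured by RT-PCR/capillary electrophoresis; bidirectional fits versus DMSO.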

The target of test [20] is Bile acid receptor (Homo sapiens) (UniProt Q96RI1). Description: ATG_IR1_CIS: Attagene CIS-FACTORIAL HepG2 Assay for human Nuclear Receptor Subfamily 1 Group H Member 4 (NR1H4), IR1 submotif (AID 2282946). Conditions: IR1 reporter transcription, actives raise or lower the signal. A digest of the protocol:
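Cells (human HepG2) carry transiently transfected cis-promoter reporter transcription units. Compounds are incubated 24 h, total RNA is reverse-transcribed and amplified, and labelled fragments are resolved by capillary electrophoresis. Curves use DMSO as baseline.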

Each structure is given as a SMILES string. Active and inactive are the calls of the source. Rule for the calls: active = hit-call score of the fitted dose curve at least 0.9, where 1 is the maximum; inactive = score below 0.9.

Sequence of Hepatocyte nuclear factor 6 (Homo sapiens) (Q9UBC0 whole entry, looked up, the tested form may be a part): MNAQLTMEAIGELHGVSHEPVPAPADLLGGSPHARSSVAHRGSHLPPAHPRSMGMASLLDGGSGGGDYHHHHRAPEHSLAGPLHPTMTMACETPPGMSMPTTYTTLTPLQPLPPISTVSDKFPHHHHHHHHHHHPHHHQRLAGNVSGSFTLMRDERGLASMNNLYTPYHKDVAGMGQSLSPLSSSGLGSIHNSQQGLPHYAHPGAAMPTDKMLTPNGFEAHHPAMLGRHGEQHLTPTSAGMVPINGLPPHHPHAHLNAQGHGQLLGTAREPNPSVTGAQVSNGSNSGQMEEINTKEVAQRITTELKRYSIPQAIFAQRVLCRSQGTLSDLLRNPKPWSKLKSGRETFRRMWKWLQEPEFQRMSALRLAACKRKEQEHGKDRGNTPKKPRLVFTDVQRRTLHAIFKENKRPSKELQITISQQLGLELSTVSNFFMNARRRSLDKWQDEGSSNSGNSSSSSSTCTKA
Sequence of Transcription factor Sp1 (Homo sapiens) (P08047 whole entry, looked up): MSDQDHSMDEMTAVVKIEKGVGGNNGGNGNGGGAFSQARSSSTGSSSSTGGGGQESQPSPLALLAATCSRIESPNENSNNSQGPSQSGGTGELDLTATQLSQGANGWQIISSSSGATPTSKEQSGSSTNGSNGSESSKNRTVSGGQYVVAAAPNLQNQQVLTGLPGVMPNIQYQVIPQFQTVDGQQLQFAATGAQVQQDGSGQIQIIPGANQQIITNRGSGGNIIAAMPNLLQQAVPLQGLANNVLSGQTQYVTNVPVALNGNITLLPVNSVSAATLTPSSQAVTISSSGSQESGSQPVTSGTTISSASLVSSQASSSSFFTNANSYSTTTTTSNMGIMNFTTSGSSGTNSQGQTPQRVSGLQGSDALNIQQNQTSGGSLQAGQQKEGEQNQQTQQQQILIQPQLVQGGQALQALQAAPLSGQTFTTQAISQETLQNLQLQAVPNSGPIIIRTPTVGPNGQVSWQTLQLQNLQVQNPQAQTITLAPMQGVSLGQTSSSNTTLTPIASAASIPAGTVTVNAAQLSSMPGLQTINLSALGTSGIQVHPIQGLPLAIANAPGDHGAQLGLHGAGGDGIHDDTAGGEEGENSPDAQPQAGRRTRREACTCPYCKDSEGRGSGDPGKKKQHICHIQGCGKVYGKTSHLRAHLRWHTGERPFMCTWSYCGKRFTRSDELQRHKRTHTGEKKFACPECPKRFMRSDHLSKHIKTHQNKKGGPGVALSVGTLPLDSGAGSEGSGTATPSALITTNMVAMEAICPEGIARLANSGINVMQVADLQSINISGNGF
Sequence of Signal transducer and activator of transcription 3 (Homo sapiens) (P40763 whole entry, looked up): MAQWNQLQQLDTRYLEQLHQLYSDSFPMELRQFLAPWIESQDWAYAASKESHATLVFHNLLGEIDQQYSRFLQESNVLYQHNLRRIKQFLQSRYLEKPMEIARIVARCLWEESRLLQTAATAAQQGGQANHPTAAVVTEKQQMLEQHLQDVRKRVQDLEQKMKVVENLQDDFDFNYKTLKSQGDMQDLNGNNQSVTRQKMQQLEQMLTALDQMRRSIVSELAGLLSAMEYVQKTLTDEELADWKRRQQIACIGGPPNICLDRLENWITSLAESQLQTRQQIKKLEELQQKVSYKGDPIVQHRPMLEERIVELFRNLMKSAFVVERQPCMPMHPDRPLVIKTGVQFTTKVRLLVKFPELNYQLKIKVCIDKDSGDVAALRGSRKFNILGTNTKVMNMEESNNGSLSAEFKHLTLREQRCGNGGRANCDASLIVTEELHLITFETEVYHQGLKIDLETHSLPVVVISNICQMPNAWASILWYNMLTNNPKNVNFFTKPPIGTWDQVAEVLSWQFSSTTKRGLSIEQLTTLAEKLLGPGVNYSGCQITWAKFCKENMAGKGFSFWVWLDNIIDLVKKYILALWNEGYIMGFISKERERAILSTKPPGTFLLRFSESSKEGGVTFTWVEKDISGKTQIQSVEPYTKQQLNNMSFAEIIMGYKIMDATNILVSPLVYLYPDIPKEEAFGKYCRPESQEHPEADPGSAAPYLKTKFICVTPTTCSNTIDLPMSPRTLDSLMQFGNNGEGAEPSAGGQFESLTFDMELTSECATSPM
Sequence of Heat shock factor protein 1 (Homo sapiens) (Q00613 whole entry, looked up): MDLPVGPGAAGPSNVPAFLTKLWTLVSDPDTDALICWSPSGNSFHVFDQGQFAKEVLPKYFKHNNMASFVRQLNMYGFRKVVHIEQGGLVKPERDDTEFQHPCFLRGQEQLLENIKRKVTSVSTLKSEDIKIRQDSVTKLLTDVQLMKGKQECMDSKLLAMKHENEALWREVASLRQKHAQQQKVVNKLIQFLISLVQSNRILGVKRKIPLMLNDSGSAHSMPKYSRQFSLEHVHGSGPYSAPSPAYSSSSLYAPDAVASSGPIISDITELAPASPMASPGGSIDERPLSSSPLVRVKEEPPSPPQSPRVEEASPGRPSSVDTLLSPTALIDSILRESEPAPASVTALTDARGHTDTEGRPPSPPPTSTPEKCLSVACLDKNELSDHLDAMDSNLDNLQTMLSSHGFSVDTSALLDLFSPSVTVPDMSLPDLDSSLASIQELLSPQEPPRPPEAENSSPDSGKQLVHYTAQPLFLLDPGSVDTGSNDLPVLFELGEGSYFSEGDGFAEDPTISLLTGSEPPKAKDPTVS
Sequence of Paired box protein Pax-6 (Homo sapiens) (P26367 whole entry, looked up): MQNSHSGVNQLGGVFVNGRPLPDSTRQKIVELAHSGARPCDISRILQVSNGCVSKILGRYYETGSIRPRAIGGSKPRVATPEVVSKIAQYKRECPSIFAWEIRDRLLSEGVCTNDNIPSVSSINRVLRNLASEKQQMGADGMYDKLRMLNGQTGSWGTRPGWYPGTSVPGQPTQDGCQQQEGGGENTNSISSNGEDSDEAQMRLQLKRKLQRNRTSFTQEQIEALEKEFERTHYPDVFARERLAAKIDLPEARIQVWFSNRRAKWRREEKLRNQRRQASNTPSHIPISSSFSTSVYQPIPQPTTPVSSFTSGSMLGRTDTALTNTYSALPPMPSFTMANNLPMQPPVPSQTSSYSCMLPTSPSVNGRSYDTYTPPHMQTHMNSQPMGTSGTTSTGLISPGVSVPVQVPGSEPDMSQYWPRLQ
Sequence of Hypoxia-inducible factor 1-alpha (Homo sapiens) (Q16665 whole entry, looked up): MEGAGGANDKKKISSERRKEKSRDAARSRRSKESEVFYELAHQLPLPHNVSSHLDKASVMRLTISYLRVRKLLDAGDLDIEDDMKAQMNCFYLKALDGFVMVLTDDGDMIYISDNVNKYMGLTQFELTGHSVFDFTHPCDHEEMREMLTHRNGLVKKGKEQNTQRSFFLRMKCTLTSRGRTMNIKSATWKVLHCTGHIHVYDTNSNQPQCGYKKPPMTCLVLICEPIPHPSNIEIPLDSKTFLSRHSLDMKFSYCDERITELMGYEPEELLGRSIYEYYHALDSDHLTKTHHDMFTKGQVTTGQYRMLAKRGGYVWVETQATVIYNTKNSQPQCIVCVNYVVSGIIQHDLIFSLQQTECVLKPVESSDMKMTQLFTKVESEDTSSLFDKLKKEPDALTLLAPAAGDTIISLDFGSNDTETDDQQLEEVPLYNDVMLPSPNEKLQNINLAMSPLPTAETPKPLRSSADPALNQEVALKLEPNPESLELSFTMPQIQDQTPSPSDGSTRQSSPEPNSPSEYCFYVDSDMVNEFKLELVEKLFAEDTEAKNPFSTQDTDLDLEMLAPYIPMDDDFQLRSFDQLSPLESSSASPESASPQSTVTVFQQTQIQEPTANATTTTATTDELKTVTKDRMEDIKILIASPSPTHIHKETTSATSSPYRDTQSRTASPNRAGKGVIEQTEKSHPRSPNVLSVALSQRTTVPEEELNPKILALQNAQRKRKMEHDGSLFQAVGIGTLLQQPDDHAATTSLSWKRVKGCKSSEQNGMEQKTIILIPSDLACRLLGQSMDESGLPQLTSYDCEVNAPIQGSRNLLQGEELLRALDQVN
Sequence of Bile acid receptor (Homo sapiens) (Q96RI1 whole entry, looked up, the tested form may be a part): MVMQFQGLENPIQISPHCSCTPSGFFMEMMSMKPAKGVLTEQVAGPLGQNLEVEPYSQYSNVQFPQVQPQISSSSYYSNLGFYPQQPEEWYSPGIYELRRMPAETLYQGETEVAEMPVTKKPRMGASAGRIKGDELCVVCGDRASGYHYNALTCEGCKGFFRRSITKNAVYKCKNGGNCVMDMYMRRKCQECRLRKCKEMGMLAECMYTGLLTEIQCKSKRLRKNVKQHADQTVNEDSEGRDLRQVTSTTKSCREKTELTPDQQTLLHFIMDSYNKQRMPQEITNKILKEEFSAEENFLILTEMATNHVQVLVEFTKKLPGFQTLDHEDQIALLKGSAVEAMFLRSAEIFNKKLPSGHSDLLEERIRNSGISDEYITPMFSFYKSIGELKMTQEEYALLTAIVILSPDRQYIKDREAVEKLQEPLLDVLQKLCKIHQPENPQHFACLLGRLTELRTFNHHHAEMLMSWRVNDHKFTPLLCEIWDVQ

In general, AC50 refers to the midpoint of the concentration-response curve, whichever way the signal moves. Consider `CCOC(=O)CCC(=O)OCC`, for which the molecule was called inactive in test [1], in [2], in [3], in [4], in [5] and in test [6]. Moreover, the outcome in test [7], in test [8], in test [9], in test [10], in test [11] and in test [13] was inactive. Besides, the molecule was classed as inactive in [14], in test [15], in [16], in [17], in [18] and in [19]. For the same molecule, in test [12], the AC50 was 47.8 µM (active).

In the case of `Nc1nc(N)c2nc(CNc3ccc(C(=O)N[C@@H](CCC(=O)O)C(=O)O)cc3)cnc2n1`, the outcome in test [1], in test [20], in test [2], in [3], in test [5] and in [7] was inactive. In addition, the molecule was classed as inactive in test [8], in [9], in [10], in [11], in [12] and in test [15]. Besides, the result in test [16], in test [17], in test [18] and in test [19] was inactive.

`CN[C@H]1CC[C@@H](c2ccc(Cl)c(Cl)c2)c2ccc(S(N)(=O)=O)cc21`: the molecule was called inactive in test [1], in test [20], in test [2], in test [3], in [5] and in [6]. For the same molecule, the molecule was classed as inactive in test [7], in test [8], in test [9], in test [10], in [11] and in test [12]. Also, the call in [13], in [14], in test [15], in [16], in [18] and in [19] was inactive. In [17], the AC50 is 3.7 µM (active).
